From PubChem BioAssay (EPA / NIEHS)
“And” between values parts separate entries of the source, which are not always exact repeats. Identical values can stand only once. Results filed as inconclusive are left out. Some compounds were tested as several samples or in several runs, with calls that do not always agree. The source made the active and inactive calls. The calls were made as follows, unless noted: active = hit-call score of the fitted dose curve at least 0.9, where 1 is the maximum; inconclusive = response in the unintended direction; inactive = score below 0.9.

Experiments:
[1] = Tanguay_ZF_120hpf_BRAI_legacy: (Legacy) Oregon State University Tanguay Lab 120 Hour Post-fertilization zebrafish Assay for Brain Malformation (AID 2283641)
Method in brief: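 Static exposure of staged wild-type embryos until 120 hpf, kept at 28C with light excluded and final DMSO of 0.64% (vol/vol). Presence or absence of brain malformation was noted under brightfield; mortality precluded scoring.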

[2] = Tanguay_ZF_120hpf_SOMI_legacy: (Legacy) Oregon State University Tanguay Lab 120 Hour Post-fertilization zebrafish Assay for Somite Malformation (AID 2283647)
Method in brief: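 Somitogenesis defects are recorded as binary calls in whole larvae at 120 hpf after continuous static chemical exposure starting at 6 hpf in dechorionated 5D embryos. DMSO serves as negative control and baseline.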

[3] = Tanguay_ZF_120hpf_PFIN_legacy: (Legacy) Oregon State University Tanguay Lab 120 Hour Post-fertilization zebrafish Assay for Pectoral Fin Malformation (AID 2283648);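 also: each larva judged yes or no for fin defect by brightfield with dead larvae skipped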
Method in brief: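 Pectoral fin malformation was recorded as a binary endpoint at 120 hpf in wild-type Tropical 5D larvae, which had been dechorionated and exposed statically from 6 hpf at 28C in 0.64% DMSO. Dead embryos were excluded.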

[4] = Tanguay_ZF_120hpf_CIRC_legacy: (Legacy) Oregon State University Tanguay Lab 120 Hour Post-fertilization zebrafish Assay for Circulatory Malformation (AID 2283651)
Method in brief: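 Static exposure, 6–120 hpf, 28C, sealed and dark; one dechorionated 5D embryo/well; DMSO 0.64% v/v final. Binary circulation endpoint by brightfield; dead embryos not scored.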

[5] = read-out: solute carrier (SLC22A6), SLC22A6 (gene 9356); experiment: LTEA_HepaRG_SLC22A6: Life Technologies and Expression Analysis (LTEA) Assay for solute carrier (SLC22A6) using HepaRG (AID 2283653; active = hit-call score of the fitted dose curve at least 0.9, where 1 is the maximum; inactive = score below 0.9); conditions: mRNA level, 48 h; actives raise or lower the signal
Method in brief: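 Gene-expression endpoint in HepaRG hepatic cells: duplicate 8-point concentration-response, highest 100 uM, 48 h treatment in serum-free medium with 0.5% DMSO. SLC22A6 expression measured by qRT-PCR, normalised to ACTB/GAPDH/POLR2A.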

[6] = Tanguay_ZF_120hpf_SWIM_legacy: (Legacy) Oregon State University Tanguay Lab 120 Hour Post-fertilization zebrafish Assay for Swim Bladder Malformation (AID 2283654);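 also: swim bladder malformation in each larva scored yes or no under brightfield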
Method in brief: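 Scoring is binary for swim bladder defects at 120 hpf, by brightfield inspection of zebrafish larvae. Embryos were exposed singly from 6 hpf after pronase dechorionation, at 28C with 0.64% DMSO; mortality excluded scoring.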

[7] = Tanguay_ZF_120hpf_NC_legacy: (Legacy) Oregon State University Tanguay Lab 120 Hour Post-fertilization zebrafish Assay for Notochord and Tail Malformation (AID 2283656)
Method in brief: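 Binary notochord-distortion calls, made by brightfield inspection, form the read-out; activity is fitted in the positive direction against DMSO. Exposure ran statically from 6 to 120 hpf at 28C with 0.64% DMSO.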

[8] = read-out: solute carrier (SLC10A1), SLC10A1 (gene 6554); experiment: LTEA_HepaRG_SLC10A1: Life Technologies and Expression Analysis (LTEA) Assay for solute carrier (SLC10A1) using HepaRG (AID 2283657; active = hit-call score of the fitted dose curve at least 0.9, where 1 is the maximum; inactive = score below 0.9); conditions: mRNA level, 48 h; actives raise or lower the signal
Method in brief: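 SLC10A1 transcript measured by TaqMan qRT-PCR, housekeeping-normalised, after 48 h chemical treatment of human HepaRG cells. Eight concentrations (half-log, max 100 uM, 0.5% DMSO vehicle) in duplicate; fitted bidirectionally against DMSO baseline.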

[9] = read-out: matrix metalloproteinase-1 (MMP1), MMP1 (gene 4312); experiment: LTEA_HepaRG_MMP1: Life Technologies and Expression Analysis (LTEA) Assay for matrix metalloproteinase-1 (MMP1) using HepaRG (AID 2283658; active = hit-call score of the fitted dose curve at least 0.9, where 1 is the maximum; inactive = score below 0.9); conditions: mRNA level, 48 h; actives raise or lower the signal
Method in brief: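 In this screen, human liver HepaRG cultures receive each chemical in duplicate for 48 h (top 100 uM, 0.5% DMSO). MMP1 expression is then quantified by TaqMan qRT-PCR with ACTB/GAPDH/POLR2A normalization.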

[10] = read-out: ABC Transporter (ABCB1), ABCB1 (gene 5243); experiment: CLD_ABCB1_6hr: CellzDirect (CLD) Gene Expression Assay for ABC Transporter (ABCB1) at 6 hours (AID 2283659);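 also: hits raise ABCB1 transcript above the DMSO vehicle baseline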
Method in brief: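 ABCB1 transcript measured by quantitative nuclease protection assay, chemiluminescent read-out, 6 h after dosing human hepatocyte cultures (0.2% DMSO vehicle, daily redosing). Activity fitted as increase over DMSO baseline; cytotoxicity flagged by phase-contrast morphology.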

[11] = read-out: Broad substrate specificity ATP-binding cassette transporter ABCG2 (Homo sapiens) (UniProt Q9UNQ0); experiment: CLD_ABCG2_6hr: CellzDirect (CLD) Gene Expression Assay for ABC Transporter (ABCG2) at 6 hours (AID 2283660)
Method in brief: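 ABCG2 mRNA induction measured by qNPA chemiluminescence in human primary hepatocyte cultures, 6 h post-dose. Chemicals tested at several concentrations against a 0.2% DMSO vehicle; positive-direction fit relative to DMSO.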

[12] = read-out: xenobiotic metabolism (CYP1A1), CYP1A1 (gene 1543); experiment: CLD_CYP1A1_6hr: CellzDirect (CLD) Gene Expression Assay for xenobiotic metabolism (CYP1A1) at 6 hours (AID 2283661);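 as to AC50: potency for transcript induction above DMSO vehicle baseline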
Method in brief: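 Read-out 6 h post-dose: qNPA chemiluminescent quantitation of transcript induction against 0.2% DMSO. Cells were cultured primary human hepatocytes from two separate donor preparations; phase-contrast morphology annotated apparent cytotoxicity.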

[13] = Tanguay_ZF_120hpf_TR_legacy: (Legacy) Oregon State University Tanguay Lab 120 Hour Post-fertilization zebrafish Assay for Touch Response (AID 2283667)
Method in brief: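 Binary touch-response endpoint in larvae at 120 hpf after static waterborne exposure from embryo stage (28°C, 0.64% DMSO vehicle, 5 uM trimethyltin chloride as positive control); embryos dead at 24 or 120 hpf excluded; fitted as gain versus DMSO.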

[14] = Tanguay_ZF_120hpf_CFIN_legacy: (Legacy) Oregon State University Tanguay Lab 120 Hour Post-fertilization zebrafish Assay for Caudal Fin Malformation (AID 2283649)
Method in brief: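 Single dechorionated 5D wild-type embryos are dosed at 6 hpf (final DMSO 0.64%) and held statically at 28C. Caudal fin malformation is recorded as present or absent at 120 hpf under brightfield, excluding dead embryos.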

[15] = Tanguay_ZF_120hpf_PIG_legacy: (Legacy) Oregon State University Tanguay Lab 120 Hour Post-fertilization zebrafish Assay for Pigmentation Malformation (AID 2283650)
Method in brief: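 Pigment malformation recorded as a binary call at 120 hpf in zebrafish (Tropical 5D) exposed singly from 6 hpf after pronase dechorionation. Static, sealed, 28C exposure, 0.64% DMSO; mortality excludes scoring; positive-direction fit against DMSO.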

[16] = Tanguay_ZF_120hpf_TRUN_legacy: (Legacy) Oregon State University Tanguay Lab 120 Hour Post-fertilization zebrafish Assay for Truncated Body (AID 2283655)
Method in brief: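 Single dechorionated zebrafish embryos received test chemical from 6 hpf in 0.64% DMSO, kept at 28C. At 120 hpf, brightfield inspection noted any truncated body.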

[17] = read-out: xenobiotic metabolism (CYP1A2), CYP1A2 (gene 1544); experiment: CLD_CYP1A2_6hr: CellzDirect (CLD) Gene Expression Assay for xenobiotic metabolism (CYP1A2) at 6 hours (AID 2283663)
Method in brief: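 mRNA levels quantified by quantitative nuclease protection assay with chemiluminescence, 6 h after dosing human primary hepatocyte cultures (two donors) across several concentrations, vehicle 0.2% DMSO. Induction fitted upward versus DMSO; phase-contrast cytotoxicity annotated.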

[18] = read-out: sulfotransferase (SULT2A), SULT2A1 (gene 6822); experiment: CLD_SULT2A_6hr: CellzDirect (CLD) Gene Expression Assay for sulfotransferase (SULT2A) at 6 hours (AID 2283669);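 also: hits raise transcript level above the DMSO vehicle baseline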
Method in brief: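 Measured 6 h after dosing, SULT2A1 mRNA in human hepatocyte lysates was quantified by S1 nuclease protection with chemiluminescent detection. Increases fitted against 0.2% DMSO vehicle baseline; phase-contrast cytotoxicity recorded yes/no.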

[19] = CCTE_Simmons_CellTiterGLO_HEK293T: Viability Assessment in CCTE's Assays for Thyroperoxidase (TPO) Inhibition, Simmons Lab (AID 2283665);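 as to AC50: cells exposed to compound for 24 h before readout; actives reduce ATP signal below DMSO vehicle meaning cytotoxicity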
Method in brief: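 Luminescent ATP readout (CellTiter-Glo, 20 min at room temperature) after 24 hr exposure of HEK293T cells to 5 nM–87.5 uM final compound; signal loss relative to DMSO vehicle indicated cytotoxicity; dichlone titrated as positive control.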

[20] = read-out: kallikrein-3 (KLK3), KLK3 (gene 354); experiment: LTEA_HepaRG_KLK3: Life Technologies and Expression Analysis (LTEA) Assay for kallikrein-3 (KLK3) using HepaRG (AID 2283652; active = hit-call score of the fitted dose curve at least 0.9, where 1 is the maximum; inactive = score below 0.9); conditions: mRNA level, 48 h; actives raise or lower the signal
Method in brief: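 KLK3 transcript levels were measured by TaqMan qRT-PCR with normalisation to three housekeeping genes. HepaRG cultures received chemicals for 48 h at up to 100 uM (half-log, 8 points, 0.5% DMSO vehicle), fitted in both directions against DMSO.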

Measured: AC50

Chain of Broad substrate specificity ATP-binding cassette transporter ABCG2 (Homo sapiens) (Q9UNQ0 whole entry, looked up): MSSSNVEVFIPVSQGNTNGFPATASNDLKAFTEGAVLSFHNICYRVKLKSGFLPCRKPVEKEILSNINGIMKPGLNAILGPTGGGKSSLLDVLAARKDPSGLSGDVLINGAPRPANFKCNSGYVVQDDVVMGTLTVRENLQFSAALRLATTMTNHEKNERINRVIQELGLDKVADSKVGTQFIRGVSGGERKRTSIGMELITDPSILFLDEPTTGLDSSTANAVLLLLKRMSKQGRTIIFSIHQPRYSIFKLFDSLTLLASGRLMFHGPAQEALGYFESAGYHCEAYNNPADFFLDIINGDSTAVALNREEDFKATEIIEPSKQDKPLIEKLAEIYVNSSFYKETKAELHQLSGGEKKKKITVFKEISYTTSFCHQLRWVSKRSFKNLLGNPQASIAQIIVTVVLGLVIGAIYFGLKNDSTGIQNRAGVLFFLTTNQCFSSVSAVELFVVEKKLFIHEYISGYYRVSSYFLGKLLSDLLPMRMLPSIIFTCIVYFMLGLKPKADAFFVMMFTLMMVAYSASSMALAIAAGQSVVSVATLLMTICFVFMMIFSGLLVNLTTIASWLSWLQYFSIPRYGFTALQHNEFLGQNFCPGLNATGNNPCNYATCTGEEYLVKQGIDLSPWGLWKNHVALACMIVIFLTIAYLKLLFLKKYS

CCCCCCC(C)OC(=O)COc1nc(F)c(Cl)c(N)c1Cl (centres undefined)
not listed: [14] | [15] | [16] | [17] | [18] | [19] | [20]
inactive: all other assays above

C#C[C@]1(O)CC[C@H]2[C@@H]3CCC4=CC(=O)CC[C@@H]4[C@H]3CC[C@@]21CC
inactive: [1] | [2] | [14] | [15] | [6] | [7]

COC(=O)c1ccc(I)cc1S(=O)(=O)NC(=O)Nc1nc(C)nc(OC)n1
not listed: [3] | [5] | [8] | [9] | [13] | [19] | [20]
inactive: all other assays above

Oc1ccc(C(c2ccc(O)cc2)C(Cl)(Cl)Cl)cc1
active: [2] 86.3 µM | [15] 202 µM | [4] 202 µM | [6] 202 µM | [12] 0.0522 µM | [19] 28.8 µM
inactive: [1] | [14] | [7] | [10] | [18]

O=C(O)c1ccccc1
not listed: [3] | [10] | [11] | [12] | [17] | [18] | [19] | [20]
inactive: all other assays above

CC1(C)C(C=C(Cl)Cl)C1C(=O)OCc1cccc(Oc2ccccc2)c1 (centres undefined)
inactive: [1] | [2] | [3] | [14] | [6] | [7] | [11] | [12] | [18]

S=C([S-])NCCNC(=S)[S-].[Mn+2]
active: [8] 9.93 µM | [18] 3.97 µM
not listed: [3] | [10] | [11] | [12] | [16] | [17] | [19]
inactive: all other assays above

CCCCOCCOCCOCc1cc2c(cc1CCC)OCO2
active: [14] 10.7 µM | [8] 67.7 µM | [12] 4.17 µM
not listed: [3] | [10] | [16] | [17]
inactive: all other assays above

N#CSCSc1nc2ccccc2s1
active: [8] 83.6 µM | [19] 9.18 µM
not listed: [3] | [16] | [17] | [20]
inactive: all other assays above

CC(C)(c1ccc(O)cc1)c1ccc(O)cc1
inactive: [1] | [2] | [14] | [4] | [6] | [7] | [10] | [11] | [19] | [18]
active: [1] 41.6 µM and 39.4 µM | [2] 44.3 µM and 36.4 µM | [14] 35.2 µM | [15] 42 µM and 36.8 µM | [4] 36.7 µM | [6] 37.5 µM | [12] 0.00719 µM | [13] 47.4 µM and 24.4 µM and 46 µM

CSC(=O)c1cccc2nnsc12
active: [12] 20 µM
not listed: [3] | [5] | [8] | [9] | [11] | [16] | [17] | [20]
inactive: all other assays above
